Assay outcomes from PubChem.
This is a sample that favours compounds with a hit; in the whole collection about 11% have one here.
VACV Venus inh – qHTS for Stage-Specific Inhibitors of Vaccinia Orthopoxvirus: Venus Reporter Primary qHTS | Vaccinia virus Venus reporter expression, fluorescence | Potency, µM (titrated, usually from 36.5 µM), actives largely listed as inhibitors | hit rate 0.46% among 330,000; calls by dose curve; tested in A549 cells; also: nearly all actives have a fitted effect of over 30% in size
NS1 function inh – qHTS Assay for Inhibitors of Influenza NS1 Protein Function; AID 2326, 2010; hit rate 0.4% among 270,000; Potency, µM (doses to about 46.1 µM); calls by dose curve; also: actives are rising curves; nearly all actives have a fitted effect of over 50% in size
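In this qHTS, NS1 from influenza A is expressed in budding yeast, where it slows growth. Cells are switched from glucose to 2% galactose medium (pH 6.0, -URA), treated with compound, and growth recovery is read at OD600.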
VACV mCherry inh – qHTS for Stage-Specific Inhibitors of Vaccinia Orthopoxvirus: mCherry Reporter Primary qHTS | Vaccinia virus mCherry reporter infection, fluorescence | Potency, µM (titrated, usually from 36.5 µM), hits mostly inhibitors | hit rate 0.63% among 310,000; calls by dose curve; tested in A549 cells; also: nearly all actives have a fitted effect of over 35% in size
Pf growth 96h – Primary qHTS for delayed death inhibitors of the malarial parasite plastid, 96 hour incubation | Potency, µM (highest dose often 28.7 µM), hits mostly inhibitors | P. falciparum luciferase reporter growth, 96 h | AID 504834, 2011 | hit rate 6.9% among 320,000
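Erythrocytes infected with luciferase-expressing P. falciparum were dispensed at 2% hematocrit and 0.05% parasitemia (final), then incubated with compounds 96 hours at 37 C in 5% CO2. Luminescence after detection reagent addition reported growth.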
Pf growth 48h – Primary qHTS for delayed death inhibitors of the malarial parasite plastid, 48 hour incubation; P. falciparum luciferase growth in erythrocytes, 48 h; Potency, µM (titrated, usually from 28.7 µM), usual class: inhibitors; hit rate 5.9% among 310,000
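Luciferase-expressing parasites in RBCs, 2% Hct / 0.1% parasitemia final; RPMI 1640 + 0.5% Albumax; 37 C, 5% CO2, one generation; luminescence read-out, lower signal = inhibition.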
HCV inhibitor – qHTS Assay for Inhibitors of Hepatitis C Virus (HCV); Huh7.5.1 HCVcc-Cre infection, luciferase reporter, 44 h; Potency, µM (series often up to 41.8 µM), usual class: inhibitors; hit rate 3.4% among 340,000; AID 651820, 2012
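Reporter virus HCVcc-Cre (~0.5 moi) infects cells exposed to compound; seeding density 1,000 cells/well with 4 h settling beforehand. Luminescence, 15 sec read, taken 44 h post-infection following a 15 min RT substrate incubation.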
Hits are given with their value; [ ] = remark or other dose. Unless noted, calls follow the shape of the dose curve; as a rule, active = well fitted inhibition curve with a large enough effect; inconclusive = small, poorly fitted or top-dose-only effect, or another doubt; inactive = no such curve, though single readings can be large or run the other way.

What do the screens show for `O=C1C(Cc2ccccc2)Nc2ncnc(N3CCN(c4ccccc4)CC3)c2N1Cc1ccccc1` (stereo not drawn)?
VACV Venus inh: inactive; VACV mCherry inh: inactive; Pf growth 96h: 2.9µM; Pf growth 48h: 2.9µM; HCV inhibitor: inconclusive

Results for O=C(Nc1cc(Oc2ccc(Cl)cc2)cc([N+](=O)[O-])c1)c1ccco1 ?
VACV Venus inh: inactive; NS1 function inh: inactive; VACV mCherry inh: inactive; Pf growth 96h: inactive; Pf growth 48h: inconclusive; HCV inhibitor: 10µM

Results for CN(Cc1ccccc1)C(=O)c1cccc(NC(=O)Cc2ccc(NC(=O)C3CCCN(C(=O)C4CCC4)C3)cc2)c1 (stereo not drawn) ?
VACV Venus inh: inactive; VACV mCherry inh: inactive; HCV inhibitor: inactive[8.37 µM]

How did CN(CCc1ccccc1)C(=O)c1ccc(NC(=O)Cc2ccc(NC(=O)C3CCCN(C(=O)C4CCC4)C3)cc2)cc1 (stereo not drawn) do in these assays?
VACV Venus inh: inconclusive; VACV mCherry inh: 10µM; HCV inhibitor: inconclusive

What do the screens show for `COc1ccc(CCNc2ncnc3c2oc2ccccc23)cc1OC`?
VACV Venus inh: inconclusive; NS1 function inh: inactive; VACV mCherry inh: inactive; Pf growth 96h: 2.94µM; Pf growth 48h: inconclusive; HCV inhibitor: 3.16µM

How did COc1ccc(N2CCN(C(=O)C3CCC(Cn4c(=S)[nH]c5ccccc5c4=O)CC3)CC2)cc1 (stereo not drawn) do in these assays?
NS1 function inh: inactive; Pf growth 96h: inactive; Pf growth 48h: inconclusive; HCV inhibitor: 1µM

Results for COc1ccc(N(CC(=O)NCc2ccccc2C)S(=O)(=O)c2ccccc2[N+](=O)[O-])c(OC)c1 ?
VACV Venus inh: inactive; NS1 function inh: inactive; VACV mCherry inh: inactive; Pf growth 96h: 10.4µM; Pf growth 48h: inconclusive; HCV inhibitor: inconclusive

Results for O=C(NCc1ccccc1)c1cc(=O)nc2sc(-c3ccccc3)nn12 ?
VACV Venus inh: inactive; NS1 function inh: inactive; VACV mCherry inh: inactive; Pf growth 96h: inconclusive; Pf growth 48h: inactive; HCV inhibitor: inactive

What do the screens show for `CC(C)n1cnc2c(NCc3ccccc3)cc(N[C@H](C)CO)cc21`?
VACV Venus inh: 14.1µM; VACV mCherry inh: inconclusive; HCV inhibitor: inconclusive

How did C[C@H]1C[C@H]2[C@@H]3CCC4=CC(=O)C=C[C@]4(C)[C@@]3(Cl)[C@@H](O)C[C@]2(C)[C@@]1(O)C(=O)CO do in these assays?
VACV Venus inh: inactive; NS1 function inh: inactive; VACV mCherry inh: inactive; Pf growth 96h: inconclusive; Pf growth 48h: inactive; HCV inhibitor: inactive[8.37 µM]

How did O=C(c1ccccc1)c1cc2ccc(O)cc2oc1=O do in these assays?
NS1 function inh: inactive; Pf growth 96h: 0.17µM; Pf growth 48h: inactive; HCV inhibitor: inactive

How did COc1cc(NC(=O)CSc2nc3[nH]ncc3c(=O)n2-c2ccc(Cl)cc2)cc(OC)c1 do in these assays?
NS1 function inh: inactive; Pf growth 96h: inactive; Pf growth 48h: inconclusive; HCV inhibitor: inconclusive

What do the screens show for `S=C(NCc1ccccc1)N1CCn2cccc2C1c1cccnc1` (stereo not drawn)?
VACV Venus inh: inactive; VACV mCherry inh: inactive; Pf growth 96h: 4.7µM; Pf growth 48h: 4.7µM; HCV inhibitor: inactive

Results for CC(=O)Nc1ccc(C2C(=O)c3ccccc3C2=O)cc1 ?
VACV Venus inh: inactive; NS1 function inh: inconclusive; VACV mCherry inh: inactive; Pf growth 96h: inactive; Pf growth 48h: inactive; HCV inhibitor: inconclusive

What do the screens show for `COc1ccc(C2/C(=C(/O)c3ccc4c(c3)CC(C)O4)C(=O)C(=O)N2CCN2CCOCC2)cc1` (stereo not drawn)?
VACV Venus inh: inactive; NS1 function inh: inactive; VACV mCherry inh: inactive; Pf growth 96h: inactive; Pf growth 48h: inactive; HCV inhibitor: inactive

What do the screens show for `CCO[C@@H]1OC(C(=O)NCc2nc3ccccc3[nH]2)=C[C@H](c2ccc(C(F)(F)F)cc2)[C@H]1CCCO`?
VACV Venus inh: inconclusive; NS1 function inh: inactive; VACV mCherry inh: inactive; Pf growth 96h: 11.7µM; Pf growth 48h: inconclusive; HCV inhibitor: inactive

Results for COc1ccc(CC(=O)NCC2(c3ccc(OC)c(OC)c3)CCCC2)cc1 ?
VACV Venus inh: inactive; NS1 function inh: inactive; VACV mCherry inh: inactive; Pf growth 96h: inactive; Pf growth 48h: inactive; HCV inhibitor: inactive

How did COc1ccc(/C=N/NS(=O)(=O)c2ccccc2)cc1OS(=O)(=O)c1ccccc1 do in these assays?
VACV Venus inh: inactive; NS1 function inh: inactive; Pf growth 96h: inactive; Pf growth 48h: inactive; HCV inhibitor: inactive

Results for N#CC1=C(N)OC2=C(CCc3ccccc32)C1c1ccccc1 (stereo not drawn) ?
VACV Venus inh: inconclusive; NS1 function inh: inactive; VACV mCherry inh: inconclusive; Pf growth 96h: inactive; Pf growth 48h: 12µM; HCV inhibitor: inconclusive

What do the screens show for `CCOC(=O)C1CCN(C(=O)/C=C/c2ccc(S(=O)(=O)N3CCOCC3)cc2)CC1`?
VACV Venus inh: inactive; VACV mCherry inh: inactive; HCV inhibitor: inactive

Results for CC1CC(C)CN(C(=O)CCNC(=O)c2ccccc2Cl)C1 (stereo not drawn) ?
VACV Venus inh: inactive; NS1 function inh: inactive; VACV mCherry inh: inactive; Pf growth 96h: 0.465µM; Pf growth 48h: 0.928µM; HCV inhibitor: inactive

What do the screens show for `c1ccc(Nc2ccccn2)cc1`?
NS1 function inh: inactive; Pf growth 48h: inactive; HCV inhibitor: inactive

What do the screens show for `Cc1ccc(C2NC(=O)c3c(sc4c3CCN(C)C4)N2)o1` (stereo not drawn)?
VACV Venus inh: inactive; NS1 function inh: inactive; VACV mCherry inh: inactive; Pf growth 96h: 3.7µM; HCV inhibitor: inactive

What do the screens show for `CCOc1ccc(NC(=O)CN2CCN(CC(=O)Nc3ccc(C(N)=O)cc3)CC2)cc1`?
NS1 function inh: inactive; Pf growth 96h: inactive; Pf growth 48h: inactive; HCV inhibitor: inactive

How did CC(C)c1ccccc1N1CC(C(=O)O)CC1=O (stereo not drawn) do in these assays?
NS1 function inh: inactive; Pf growth 96h: inconclusive; Pf growth 48h: inactive; HCV inhibitor: inactive

How did c1ccc(C[C@H]2CN=C(Nc3ccccc3)N2CCCC2CCCC2)cc1 do in these assays?
VACV Venus inh: inactive; NS1 function inh: inactive; VACV mCherry inh: inconclusive; Pf growth 96h: inconclusive; Pf growth 48h: inconclusive; HCV inhibitor: inactive

What do the screens show for `Cc1ccccc1-n1c(SCc2cc(=O)n3ccccc3n2)nc2[nH]ncc2c1=O`?
VACV Venus inh: inactive; NS1 function inh: inactive; VACV mCherry inh: inconclusive; Pf growth 96h: 13µM; Pf growth 48h: inconclusive; HCV inhibitor: inactive

How did CN1CCN(c2cc(N3CCc4ccccc4C3)c(F)cc2[N+](=O)[O-])CC1 do in these assays?
VACV Venus inh: inconclusive; NS1 function inh: inactive; VACV mCherry inh: 10µM; Pf growth 96h: inconclusive; Pf growth 48h: inconclusive; HCV inhibitor: inconclusive

Results for N/C(=N/OC(=O)c1cccc([N+](=O)[O-])c1)c1cccc([N+](=O)[O-])c1 ?
VACV Venus inh: inactive; NS1 function inh: inactive; VACV mCherry inh: inactive; Pf growth 96h: inactive; Pf growth 48h: inactive; HCV inhibitor: inconclusive
